GPR7 antag = human neuropeptides B/W receptor 1 antagonism; P48145; 290,000 tested, 1.1% active; GPR7-expressing cells, fluorescence antagonist assay; inhibition, % at 4.4 µM; in the data active means inhibition above about 16%, passing the limit was not always enough;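 further: cells stimulated with the agonist NPW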
TMEM16A inh = mouse TMEM16A channel inhibition, primary screen; Q8BHY3; HEK293 TMEM16A/YFP iodide influx fluorescence, ionomycin; normalized B-score (activity score, 25-100; higher = stronger inhibition) at 10 µM; 310,000 tested, 1.2% active; AID 588511;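 active means ratio plate-corrected score three or more library SD toward inhibition, starting fluorescence score within five deviations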;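 further: score derived from kinetic fluorescence span divided by baseline fluorescence per well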
CHT inh = inhibitors of human choline transporter CHT | Q9GZV3 | CHT-expressing cells, membrane potential dye, choline response; hits give low values | B-score at 10 µM | 310,000 tested, 0.86% active;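 active means B-score over 3 SD under the library average, and starting fluorescence ratio not unusually high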;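 further: choline stimulus applied at its EC90 after an EC20 pre-addition; B-score computed on integrated fluorescence ratio after choline addition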
Target sequence (Q9GZV3 whole entry, looked up): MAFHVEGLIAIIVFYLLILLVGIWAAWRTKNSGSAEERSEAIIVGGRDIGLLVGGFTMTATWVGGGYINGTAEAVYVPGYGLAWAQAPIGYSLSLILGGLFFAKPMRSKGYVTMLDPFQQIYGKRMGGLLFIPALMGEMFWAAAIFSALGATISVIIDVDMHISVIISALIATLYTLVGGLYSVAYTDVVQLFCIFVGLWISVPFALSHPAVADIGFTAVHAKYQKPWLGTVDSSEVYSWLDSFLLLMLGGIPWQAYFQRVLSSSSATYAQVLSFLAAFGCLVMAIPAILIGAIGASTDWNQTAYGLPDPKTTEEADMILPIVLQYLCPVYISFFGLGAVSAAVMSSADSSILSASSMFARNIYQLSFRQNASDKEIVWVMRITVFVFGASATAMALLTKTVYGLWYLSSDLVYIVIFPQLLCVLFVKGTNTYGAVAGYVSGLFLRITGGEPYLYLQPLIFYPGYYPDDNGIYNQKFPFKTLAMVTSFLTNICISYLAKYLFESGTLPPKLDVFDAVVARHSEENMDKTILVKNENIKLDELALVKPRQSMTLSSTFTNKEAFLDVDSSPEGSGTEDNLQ
Kir21 inh = inhibitors of mouse Kir2.1 inward-rectifier potassium channel | 310,000 tested, 0.85% active | B-score at 10 µM | P35561 | HEK293-Kir2.1, FluxOR thallium flux fluorescence; hits give low values;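 active means fluorescence ratio B-score at or below minus 3 SD of library scores, with starting-brightness B-score within 2 SD, cut at about -4.2 in these data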;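 further: channel flux triggered by added potassium and thallium sulfate stimulus; B-score of peak minus minimum fluorescence over baseline after thallium stimulus; more negative B-score means stronger Kir2.1 block with less thallium influx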
CHT PAM = allosterically activates the human high affinity choline transporter | 310,000 tested, 0.49% active | B-score at 10 µM | Q9GZV3 | AID 488977 | CHT-expressing cells, membrane potential dye, choline EC20; hits give high values; LV-AA mutant CHT in HEK293 cells;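 active means initial fluorescence not abnormally high and integrated response B-score, plate-corrected, over 3 SD above library mean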
ANO1 activ = activators or potentiators of mouse TMEM16A chloride channel | HEK293 TMEM16A/YFP-H148Q/I152L, iodide quench fluorescence; hits give low values | B-score at 10 µM | 340,000 tested, 0.3% active | Q8BHY3;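 active means fluorescence-ratio B-score plate-corrected deviation score at least 3 library SD below zero, with starting fluorescence score within 5 deviations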;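 further: channel opened by trigger with iodide after compound preincubation; score built on the fluorescence ratio of max minus min over baseline; more negative score means more quench and so TMEM16A activation or potentiation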
A number is an active result; . = inactive; / = not tested or not shown. Most compounds without a hit are left out; they make up all but 3.7% or so of the library.

SMILES | GPR7 antag | TMEM16A inh | CHT inh | Kir21 inh | CHT PAM | ANO1 activ
CC(C)(C)NC(=O)C(=O)NNC(=O)c1cccc(F)c1 | . | . | . | . | . | .
CCc1cc(C(=O)N2CCCC(C(=O)c3cccc4ccccc34)C2)n(C)n1 (stereo not drawn) | . | 25 | . | . | . | .
CC(NC(=O)c1cc2cc(Br)ccc2oc1=N)c1ccccc1 (stereo not drawn) | . | 25 | . | . | . | .
CCOc1ccc(N2CC(C(=O)Nc3ncccc3C)CC2=O)cc1 (stereo not drawn) | . | . | . | . | . | .
O=C(NCC1CCCO1)c1sc(=S)n2c1[nH]c(=O)c1ccc(C(=O)N3CCCCC3)cc12 (stereo not drawn) | . | . | . | . | . | .
O=C(NC1CCCCC1)c1sc(=S)n2c1[nH]c(=O)c1ccccc12 | . | 100 | . | . | . | .
Cc1cc(=O)oc2cc(NC(=O)C(C)N3C(=O)C4CCCCC4C3=O)ccc12 (stereo not drawn) | / | / | / | / | / | .
CCOc1ccc(NC(=O)CN(C)C(=O)C2CCN(C(=O)c3ccc(Cl)cc3)CC2)cc1OCC | / | / | / | / | / | .
O=C(COC(=O)C12CC3CC(CC(Br)(C3)C1)C2)Nc1ccc2[nH]c(=O)[nH]c2c1 | / | . | . | . | . | .
CCCc1nnc(SCC(=O)N2CCCCC2C)n1CC1CCCO1 (stereo not drawn) | . | 25 | . | . | . | .
COc1ccccc1C(=O)NCC(=O)N/N=C/c1cn[nH]c1-c1ccccc1 | . | . | . | . | . | .
Cc1ccc(C(C)NC(=O)c2cc3ccccc3oc2=O)cc1C (stereo not drawn) | . | . | . | . | . | .
COc1cc(CNCc2cccs2)ccc1OCc1ccccc1 | . | . | . | . | . | .
Cc1cc(C)c(S(=O)(=O)N(C)CC(=O)NCc2cccnc2)c(C)c1 | . | . | . | . | . | .
CC1(C)Cc2cccc(OCC(=O)NCCOc3ccccc3)c2O1 | . | . | . | . | . | .
C[C@H](NC(=O)c1nc[nH]c1C(=O)N1CCN(C(=O)OC(C)(C)C)CC1)c1ccccc1 | / | / | / | / | / | -7.2
C=CCn1c(Cc2c(C)[nH]c3ccccc23)nnc1SCC(=O)NCc1ccc(F)cc1 | . | 100 | . | . | . | .
COc1cc(/C=N/NC(=O)CCn2nnc3ccccc32)ccc1O | . | . | . | . | . | .
O=S(=O)(Nc1ccc(Cl)c(Cl)c1)N1CCOCC1 | . | . | . | . | . | .
CCn1c(Cc2c(C)[nH]c3ccccc23)nnc1SCC(=O)NCc1ccccc1 | . | . | . | . | . | .
Cc1nnnn1/C(=C\c1ccccc1)C(=O)OCC(=O)Nc1ccc(Cl)cc1F | / | . | . | -7.3 | . | .
COc1ccc(-c2ccc(/C=C(\NC(=O)c3ccccc3)C(=O)N3CCOCC3)o2)cc1 | . | . | . | . | . | .
O=C(CN(C(=O)CCC(=O)Nc1ccccn1)C1CCCC1)NCc1ccc(F)cc1 | . | . | . | . | . | .
CC(Oc1ccc(Cl)cc1Cl)C(=O)NCCC1=CCCCC1 (stereo not drawn) | . | . | . | -7 | . | .
O=C(Nc1ccc(F)cc1)c1nn(-c2ccccc2)c(=O)cc1Cl | 46 | / | / | . | / | .
SMILES | GPR7 antag | TMEM16A inh | CHT inh | Kir21 inh | CHT PAM | ANO1 activ
Cc1nn(CC(=O)Nc2c(F)c(F)cc(F)c2F)c(=O)c2cccn12 | . | . | . | . | . | .
Cn1nccc1C(=O)Oc1ccc(/C=N/NC(=O)c2ccccc2O)cc1 | . | . | . | . | . | .
COc1cc(C2CC(=O)c3c([nH]c(C(=O)OCCOC(C)C)c3C)C2)cc(OC)c1OC (stereo not drawn) | 18 | 100 | . | . | . | .
COc1ccc(N2CCN(C(=O)c3cn(CC4CCCCC4)nn3)CC2)cc1 | . | . | . | . | . | .
Cc1ccc(SCC(=O)N2c3ccccc3Sc3ccccc32)cc1 | . | 100 | . | . | . | .
COc1cccc(N=Nc2c(=O)[nH]n3c(=O)c4c([nH]c23)CCC4)c1 | . | . | . | . | . | .
Cc1cc(C)c2c(n1)nn1c(NCCCN(C)C)cc(C)nc21 | . | . | . | . | 8.1 | .
Cc1cc(NS(=O)(=O)c2ccccc2)c(C)c(Cl)c1O | / | . | . | -5.81 | . | .
Cc1cc2[nH]c(=O)c(=O)[nH]c2cc1S(=O)(=O)Nc1cccc(Cl)c1 | . | . | . | . | . | .
CCOC(=O)c1cc(C#N)c(Nc2ccc(C)cc2)nc1C(F)(F)F | . | . | . | . | . | .
COc1ccc(CC(=O)Nc2ccc(N3CCCC3)c(C)c2)cc1 | . | . | . | -9.8 | . | .
COC(=O)c1cc2ccsc2n1CC(=O)Nc1ccc(N(C)C)cc1 | . | . | . | . | . | .
CCCCC(=O)Nc1ccc(C(=O)c2ccccc2)cc1 | 20 | . | . | . | . | .
CC1CCCN(C(=O)c2ccc3c(c2NCCO)C(=O)c2ccccc2C3=O)C1 (stereo not drawn) | . | . | -5.38 | . | . | .
COc1ccc(CC2(CO)CCN(Cc3cc4ccccc4o3)CC2)cc1 | . | 25 | . | . | . | .
COc1ccccc1CNS(=O)(=O)N(C)C | . | . | . | . | . | .
CN(C)CCCSc1nc(-c2ccccc2)nc2c1CCC2 | . | . | . | -9.7 | . | .
Clc1ccc(OCCCNCc2ccccc2)c2ccccc12 | . | . | . | -12.8 | . | .
CN(CCOc1ccc(Br)cc1)C(=O)CNC(=O)c1ccc2ccccc2c1 | . | . | . | . | . | .
CC1CN=C(NC(=O)c2cccc([N+](=O)[O-])c2)S1 (stereo not drawn) | . | . | . | . | . | .
COc1cccc(N2CCN(c3ncnc4c3[nH]c3ccccc34)CC2C)c1 (stereo not drawn) | . | 100 | . | . | . | /
COc1ccccc1NC(=O)C(C)OC(=O)COc1cccc2c1OC(C)(C)C2 (stereo not drawn) | / | . | . | -4.6 | . | .
C=CCCCN(Cc1ccccc1)S(=O)(=O)c1ccccc1Br | / | 25 | . | . | . | -6.2
CS(=O)(=O)c1ccccc1C(=O)Nc1cccc(-c2nc3ccccc3o2)c1 | . | . | . | . | . | .
CCOC(=O)c1c(NC(=O)CSc2nnc(-c3c[nH]c4ccccc34)n2C)sc2c1CCCC2 | . | . | . | . | . | -21.5
CCOC(=O)c1cc(-c2ccc(OC)cc2)nc2c1c(C)nn2CCC#N | 19 | . | . | . | . | .
COc1ccccc1NC(=O)C(C)OC(=O)CCCOc1ccccc1 (stereo not drawn) | / | . | . | -4.8 | . | .
CCC(C)(C(=O)NC1CCCC1)N(Cc1cccs1)C(=O)Cc1cccs1 (stereo not drawn) | 42 | . | . | . | . | .

Screens deposited in PubChem BioAssay by several laboratories.
